# Test results: publication PMC7862700, “An all-to-all approach to the identification of sequence-specific readers for epigenetic DNA modifications on cytosine”
# Assays:
# Assay in all cases: DAPPL (digital affinity profiling via proximity ligation, sequencing); 10 mM Tris-HCl pH 7.5, 50 mM NaCl, 1 mM DTT, 4% glycerol, room temperature, 30 min; GST-TFs on glutathione beads, 16-mer random dsDNA library, 0.1% formaldehyde crosslink after washing; high values mean tight binding
# FLI1 = target: T1, FLI1 (Homo sapiens, UniProt Q01543 1-452); settings: protein: recombinant; tags: N-terminal GST; dsDNA, one strand shown
# T1 sequence: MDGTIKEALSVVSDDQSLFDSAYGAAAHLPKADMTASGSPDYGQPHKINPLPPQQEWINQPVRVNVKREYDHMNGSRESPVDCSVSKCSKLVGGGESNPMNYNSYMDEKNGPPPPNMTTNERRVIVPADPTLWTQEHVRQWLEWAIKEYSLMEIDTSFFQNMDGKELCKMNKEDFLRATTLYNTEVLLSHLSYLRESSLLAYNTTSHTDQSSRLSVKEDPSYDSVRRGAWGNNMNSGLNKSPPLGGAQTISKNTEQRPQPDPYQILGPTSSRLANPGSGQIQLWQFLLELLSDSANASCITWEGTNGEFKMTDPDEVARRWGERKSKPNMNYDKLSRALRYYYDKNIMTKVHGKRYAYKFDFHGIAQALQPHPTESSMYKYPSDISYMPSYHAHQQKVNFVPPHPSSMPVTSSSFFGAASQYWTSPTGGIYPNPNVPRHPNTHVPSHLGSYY
# In short: (§1)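 The binding signal reported is, for every hexamer, its read frequency for a factor over its read frequency for the tag-only sample. Reads came from pools of yeast-expressed, GST-fused human transcription factors on glutathione beads, barcoded with DNA and mixed with that sample, which were incubated with 200 nmole of a random double-stranded 16-mer DNA library in Tris/NaCl/DTT/glycerol buffer at room temperature for 30 min. After washing, the pools were crosslinked with 0.1% formaldehyde, proximity-ligated with BsaI/T4 ligase for 1 h at 37 °C, PCR-amplified and sequenced on an Illumina NextSeq500.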
# ELK1 = target: T2, ELK1 (Homo sapiens, UniProt P19419 1-428); settings: protein: recombinant; tags: N-terminal GST; dsDNA, one strand shown
# T2 sequence: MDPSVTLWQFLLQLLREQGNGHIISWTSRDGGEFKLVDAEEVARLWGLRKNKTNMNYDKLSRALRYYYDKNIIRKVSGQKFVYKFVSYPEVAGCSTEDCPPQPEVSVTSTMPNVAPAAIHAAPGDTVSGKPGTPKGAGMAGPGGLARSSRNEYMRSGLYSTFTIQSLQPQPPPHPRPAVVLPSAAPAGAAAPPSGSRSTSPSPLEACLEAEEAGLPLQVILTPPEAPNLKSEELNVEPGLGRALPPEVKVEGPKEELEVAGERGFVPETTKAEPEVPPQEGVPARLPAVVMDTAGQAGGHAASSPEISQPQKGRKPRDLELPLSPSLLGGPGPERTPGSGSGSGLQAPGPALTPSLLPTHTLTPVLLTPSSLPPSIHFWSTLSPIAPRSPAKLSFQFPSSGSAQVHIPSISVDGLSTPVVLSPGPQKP
# In short: as §1
# GABPA = target: T3, GABPA (Homo sapiens, UniProt Q06546 1-454); settings: protein: recombinant; tags: N-terminal GST; dsDNA, one strand shown
# T3 sequence: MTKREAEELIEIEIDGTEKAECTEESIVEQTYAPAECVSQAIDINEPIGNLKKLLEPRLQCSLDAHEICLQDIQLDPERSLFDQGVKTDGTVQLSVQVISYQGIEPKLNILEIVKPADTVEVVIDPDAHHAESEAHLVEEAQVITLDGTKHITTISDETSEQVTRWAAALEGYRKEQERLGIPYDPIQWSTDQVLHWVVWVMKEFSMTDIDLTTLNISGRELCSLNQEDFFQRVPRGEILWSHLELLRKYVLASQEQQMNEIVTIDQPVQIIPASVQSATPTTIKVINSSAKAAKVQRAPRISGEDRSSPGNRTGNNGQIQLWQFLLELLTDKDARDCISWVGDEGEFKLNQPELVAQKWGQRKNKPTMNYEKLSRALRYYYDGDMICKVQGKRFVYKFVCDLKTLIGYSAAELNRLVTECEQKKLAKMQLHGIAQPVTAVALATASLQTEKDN
# In short: as §1
# ERG = target: T4, ERG (Homo sapiens, UniProt P11308 1-479); settings: protein: recombinant; tags: N-terminal GST; dsDNA, one strand shown
# T4 sequence: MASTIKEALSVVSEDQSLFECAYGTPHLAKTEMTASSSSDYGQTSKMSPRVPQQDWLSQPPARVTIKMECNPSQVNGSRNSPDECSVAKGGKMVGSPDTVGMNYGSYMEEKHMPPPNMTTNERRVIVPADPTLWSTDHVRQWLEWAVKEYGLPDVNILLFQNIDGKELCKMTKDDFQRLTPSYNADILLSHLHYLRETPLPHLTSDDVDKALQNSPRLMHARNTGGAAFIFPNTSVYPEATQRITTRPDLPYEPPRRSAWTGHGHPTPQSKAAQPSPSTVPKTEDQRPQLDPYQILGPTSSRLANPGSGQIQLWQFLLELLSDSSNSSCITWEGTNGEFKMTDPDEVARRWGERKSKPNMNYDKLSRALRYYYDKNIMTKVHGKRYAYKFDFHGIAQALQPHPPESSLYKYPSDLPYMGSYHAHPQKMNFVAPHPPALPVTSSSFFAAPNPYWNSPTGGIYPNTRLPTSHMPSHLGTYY
# In short: as §1
# ELF1 = ELF1 (Homo sapiens, UniProt P32519 1-619); settings: protein: recombinant; tags: N-terminal GST; dsDNA, one strand shown
# In short: as §1
# EHF = target: T5, EHF (Homo sapiens, UniProt Q9NZC4 1-300); settings: protein: recombinant; tags: N-terminal GST; dsDNA, one strand shown
# T5 sequence: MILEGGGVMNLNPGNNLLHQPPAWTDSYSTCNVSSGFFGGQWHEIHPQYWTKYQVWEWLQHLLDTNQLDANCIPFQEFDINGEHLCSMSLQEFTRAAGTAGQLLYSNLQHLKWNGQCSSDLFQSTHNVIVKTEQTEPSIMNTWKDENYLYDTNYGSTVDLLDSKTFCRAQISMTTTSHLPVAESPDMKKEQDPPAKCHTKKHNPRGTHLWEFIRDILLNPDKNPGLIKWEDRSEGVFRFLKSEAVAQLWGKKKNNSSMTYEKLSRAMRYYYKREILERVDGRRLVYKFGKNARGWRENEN
# In short: as §1
# SPI1 = SPI1 (Homo sapiens, UniProt P17947 1-270); settings: protein: recombinant; tags: N-terminal GST; dsDNA, one strand shown
# In short: as §1
# SPIB = SPIB (Homo sapiens, UniProt Q01892 1-262); settings: protein: recombinant; tags: N-terminal GST; dsDNA, one strand shown
# In short: as §1
# ELK3 = target: T6, ELK3 (Homo sapiens, UniProt P41970 1-407); settings: protein: recombinant; tags: N-terminal GST; dsDNA, one strand shown
# T6 sequence: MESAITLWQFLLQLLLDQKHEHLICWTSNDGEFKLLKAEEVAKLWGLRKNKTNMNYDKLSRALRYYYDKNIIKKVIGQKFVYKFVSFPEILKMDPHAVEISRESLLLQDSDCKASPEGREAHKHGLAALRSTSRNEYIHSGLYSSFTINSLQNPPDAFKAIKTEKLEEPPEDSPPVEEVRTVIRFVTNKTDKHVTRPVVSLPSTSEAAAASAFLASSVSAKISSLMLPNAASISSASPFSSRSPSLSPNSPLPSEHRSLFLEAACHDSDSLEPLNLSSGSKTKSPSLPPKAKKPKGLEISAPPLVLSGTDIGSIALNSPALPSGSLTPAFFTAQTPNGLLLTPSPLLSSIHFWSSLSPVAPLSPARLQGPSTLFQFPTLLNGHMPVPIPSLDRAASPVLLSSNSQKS
# In short: as §1
# FEV = target: T7, FEV (Homo sapiens, UniProt Q99581 1-238); settings: protein: recombinant; tags: N-terminal GST; dsDNA, one strand shown
# T7 sequence: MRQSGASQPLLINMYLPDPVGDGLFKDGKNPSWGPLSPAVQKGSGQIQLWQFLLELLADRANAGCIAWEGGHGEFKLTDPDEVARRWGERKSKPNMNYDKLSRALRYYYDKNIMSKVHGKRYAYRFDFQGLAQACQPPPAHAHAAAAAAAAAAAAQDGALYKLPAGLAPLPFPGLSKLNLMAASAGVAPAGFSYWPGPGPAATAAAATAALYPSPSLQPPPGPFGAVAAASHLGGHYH
# In short: as §1
# ETV5 = ETV5 (Homo sapiens, UniProt P41161 1-510); settings: protein: recombinant; tags: N-terminal GST; dsDNA, one strand shown
# In short: as §1
# HSF1 = HSF1 (Homo sapiens, UniProt Q00613 1-529); settings: protein: recombinant; tags: N-terminal GST; chain copies: 3; dsDNA, one strand shown
# In short: as §1
# SPIC = target: T8, SPIC (Homo sapiens, UniProt Q8N5J4 1-248); settings: protein: recombinant; tags: N-terminal GST; dsDNA, one strand shown
# T8 sequence: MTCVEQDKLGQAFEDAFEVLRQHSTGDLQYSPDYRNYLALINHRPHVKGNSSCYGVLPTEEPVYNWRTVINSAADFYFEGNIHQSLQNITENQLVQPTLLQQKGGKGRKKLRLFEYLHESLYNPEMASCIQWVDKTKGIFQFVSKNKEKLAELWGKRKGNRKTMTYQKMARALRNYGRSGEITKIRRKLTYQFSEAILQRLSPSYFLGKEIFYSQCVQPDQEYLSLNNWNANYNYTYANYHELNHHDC
# In short: as §1
# ELF4 = ELF4 (Homo sapiens, UniProt Q99607 1-663); settings: protein: recombinant; tags: N-terminal GST; dsDNA, one strand shown
# In short: as §1
# ELK4 = target: T9, ELK4 (Homo sapiens, UniProt P28324-2 1-405); settings: protein: recombinant; tags: N-terminal GST; dsDNA, one strand shown
# T9 sequence: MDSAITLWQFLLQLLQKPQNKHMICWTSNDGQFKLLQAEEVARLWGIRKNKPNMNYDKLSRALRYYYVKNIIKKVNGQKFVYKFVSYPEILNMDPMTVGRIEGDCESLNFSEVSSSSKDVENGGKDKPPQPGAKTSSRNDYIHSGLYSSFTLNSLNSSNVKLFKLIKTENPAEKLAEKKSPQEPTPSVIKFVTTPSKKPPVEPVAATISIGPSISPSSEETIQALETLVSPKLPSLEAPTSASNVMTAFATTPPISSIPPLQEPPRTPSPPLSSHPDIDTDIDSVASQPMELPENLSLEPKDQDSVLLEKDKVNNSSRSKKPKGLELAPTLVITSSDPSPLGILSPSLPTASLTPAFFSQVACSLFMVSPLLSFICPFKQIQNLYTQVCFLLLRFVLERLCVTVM
# In short: as §1
# ETV2 = target: T10, ETV2 (Homo sapiens, UniProt O00321 1-342); settings: protein: recombinant; tags: N-terminal GST; dsDNA, one strand shown
# T10 sequence: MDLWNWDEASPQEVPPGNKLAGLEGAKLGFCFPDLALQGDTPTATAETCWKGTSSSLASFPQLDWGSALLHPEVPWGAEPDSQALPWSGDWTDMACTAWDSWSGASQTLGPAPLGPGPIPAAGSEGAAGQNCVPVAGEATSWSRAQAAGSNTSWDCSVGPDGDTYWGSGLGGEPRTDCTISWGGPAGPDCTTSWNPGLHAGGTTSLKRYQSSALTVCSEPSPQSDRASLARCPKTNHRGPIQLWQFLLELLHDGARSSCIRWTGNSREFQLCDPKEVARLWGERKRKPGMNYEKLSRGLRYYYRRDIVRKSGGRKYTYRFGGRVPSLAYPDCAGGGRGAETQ
# In short: as §1
# ELF3 = target: T11, ELF3 (Homo sapiens, UniProt P78545 1-371); settings: protein: recombinant; tags: N-terminal GST; dsDNA, one strand shown
# T11 sequence: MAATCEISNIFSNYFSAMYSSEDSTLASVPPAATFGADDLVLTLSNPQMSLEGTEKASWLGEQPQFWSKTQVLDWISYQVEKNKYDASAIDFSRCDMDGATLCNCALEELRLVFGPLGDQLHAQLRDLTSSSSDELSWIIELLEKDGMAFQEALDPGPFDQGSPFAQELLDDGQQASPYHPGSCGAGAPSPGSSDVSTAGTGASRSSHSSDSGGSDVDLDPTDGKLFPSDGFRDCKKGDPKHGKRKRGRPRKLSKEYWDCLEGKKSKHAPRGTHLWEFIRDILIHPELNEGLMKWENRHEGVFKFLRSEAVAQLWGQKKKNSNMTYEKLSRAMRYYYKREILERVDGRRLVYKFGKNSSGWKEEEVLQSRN
# In short: as §1
# CRX = CRX (Homo sapiens, UniProt O43186 1-299); settings: protein: recombinant; tags: N-terminal GST; dsDNA, one strand shown
# In short: as §1
# ETV1 = ETV1 (Homo sapiens, UniProt P50549 1-477); settings: protein: recombinant; tags: N-terminal GST; dsDNA, one strand shown
# In short: as §1
# Sequence of ELF4 (Q99607 whole entry): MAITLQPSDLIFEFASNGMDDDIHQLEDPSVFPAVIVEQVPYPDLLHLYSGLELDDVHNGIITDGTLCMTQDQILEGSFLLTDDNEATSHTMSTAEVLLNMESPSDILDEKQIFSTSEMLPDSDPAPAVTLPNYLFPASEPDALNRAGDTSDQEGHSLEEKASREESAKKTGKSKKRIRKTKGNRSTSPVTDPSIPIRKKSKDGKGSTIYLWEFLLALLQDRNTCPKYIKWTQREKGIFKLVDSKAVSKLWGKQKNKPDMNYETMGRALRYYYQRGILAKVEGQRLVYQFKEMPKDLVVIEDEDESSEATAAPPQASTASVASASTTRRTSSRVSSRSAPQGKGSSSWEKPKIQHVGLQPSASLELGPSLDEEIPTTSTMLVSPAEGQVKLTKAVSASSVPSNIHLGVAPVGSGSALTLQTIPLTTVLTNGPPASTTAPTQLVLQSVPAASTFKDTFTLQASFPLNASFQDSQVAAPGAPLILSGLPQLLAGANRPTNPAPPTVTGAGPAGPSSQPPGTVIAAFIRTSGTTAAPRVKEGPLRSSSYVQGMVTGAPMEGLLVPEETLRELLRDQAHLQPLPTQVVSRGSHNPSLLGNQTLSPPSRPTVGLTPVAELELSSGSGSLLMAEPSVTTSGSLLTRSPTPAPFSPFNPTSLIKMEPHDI
# Sequence of ELF1 (P32519 whole entry): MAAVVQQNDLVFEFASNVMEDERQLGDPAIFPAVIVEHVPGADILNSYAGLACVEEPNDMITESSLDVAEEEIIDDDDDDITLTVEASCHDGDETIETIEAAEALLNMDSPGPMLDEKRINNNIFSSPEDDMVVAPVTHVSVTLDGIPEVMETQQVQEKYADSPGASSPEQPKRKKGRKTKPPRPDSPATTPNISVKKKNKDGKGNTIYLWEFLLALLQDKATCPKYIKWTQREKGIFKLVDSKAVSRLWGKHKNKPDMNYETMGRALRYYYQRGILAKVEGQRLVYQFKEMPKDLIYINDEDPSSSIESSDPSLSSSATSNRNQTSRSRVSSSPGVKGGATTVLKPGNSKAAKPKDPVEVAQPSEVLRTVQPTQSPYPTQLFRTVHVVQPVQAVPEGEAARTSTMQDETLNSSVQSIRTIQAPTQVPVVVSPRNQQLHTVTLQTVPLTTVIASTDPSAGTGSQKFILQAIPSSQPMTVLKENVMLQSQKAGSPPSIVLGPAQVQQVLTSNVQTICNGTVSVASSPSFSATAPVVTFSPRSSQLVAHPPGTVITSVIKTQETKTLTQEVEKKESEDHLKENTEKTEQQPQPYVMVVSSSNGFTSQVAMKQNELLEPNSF
# Sequence of ETV5 (P41161 whole entry): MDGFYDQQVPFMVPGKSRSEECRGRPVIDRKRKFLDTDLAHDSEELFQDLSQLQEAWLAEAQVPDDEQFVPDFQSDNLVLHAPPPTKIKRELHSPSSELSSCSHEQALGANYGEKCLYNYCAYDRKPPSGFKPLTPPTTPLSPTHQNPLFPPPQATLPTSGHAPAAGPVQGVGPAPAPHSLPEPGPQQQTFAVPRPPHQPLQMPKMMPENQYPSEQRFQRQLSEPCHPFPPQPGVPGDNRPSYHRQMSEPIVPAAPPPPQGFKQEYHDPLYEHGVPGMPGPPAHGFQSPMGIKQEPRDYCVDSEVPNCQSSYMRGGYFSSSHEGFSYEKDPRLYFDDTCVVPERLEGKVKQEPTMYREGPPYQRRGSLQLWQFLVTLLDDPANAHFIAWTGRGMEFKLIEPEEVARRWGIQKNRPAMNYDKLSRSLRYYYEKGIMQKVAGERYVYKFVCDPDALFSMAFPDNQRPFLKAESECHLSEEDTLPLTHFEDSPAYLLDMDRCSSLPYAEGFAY
# Sequence of CRX (O43186 whole entry): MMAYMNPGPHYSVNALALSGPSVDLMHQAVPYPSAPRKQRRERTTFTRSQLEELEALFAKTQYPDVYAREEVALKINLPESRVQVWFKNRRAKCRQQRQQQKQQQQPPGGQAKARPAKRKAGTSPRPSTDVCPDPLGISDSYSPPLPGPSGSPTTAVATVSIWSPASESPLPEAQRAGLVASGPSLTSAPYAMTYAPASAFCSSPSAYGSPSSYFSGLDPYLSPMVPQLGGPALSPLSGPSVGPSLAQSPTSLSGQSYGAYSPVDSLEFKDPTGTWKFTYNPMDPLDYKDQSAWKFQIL
# Sequence of SPIB (Q01892 whole entry): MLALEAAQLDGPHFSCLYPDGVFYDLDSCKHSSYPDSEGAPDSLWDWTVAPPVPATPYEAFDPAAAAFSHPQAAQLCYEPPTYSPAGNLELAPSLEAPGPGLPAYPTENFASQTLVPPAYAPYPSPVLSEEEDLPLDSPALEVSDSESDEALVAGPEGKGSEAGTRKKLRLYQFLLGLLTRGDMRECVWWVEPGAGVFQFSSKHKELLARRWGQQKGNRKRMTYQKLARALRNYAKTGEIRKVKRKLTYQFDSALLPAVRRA
# Sequence of HSF1 (Q00613 whole entry): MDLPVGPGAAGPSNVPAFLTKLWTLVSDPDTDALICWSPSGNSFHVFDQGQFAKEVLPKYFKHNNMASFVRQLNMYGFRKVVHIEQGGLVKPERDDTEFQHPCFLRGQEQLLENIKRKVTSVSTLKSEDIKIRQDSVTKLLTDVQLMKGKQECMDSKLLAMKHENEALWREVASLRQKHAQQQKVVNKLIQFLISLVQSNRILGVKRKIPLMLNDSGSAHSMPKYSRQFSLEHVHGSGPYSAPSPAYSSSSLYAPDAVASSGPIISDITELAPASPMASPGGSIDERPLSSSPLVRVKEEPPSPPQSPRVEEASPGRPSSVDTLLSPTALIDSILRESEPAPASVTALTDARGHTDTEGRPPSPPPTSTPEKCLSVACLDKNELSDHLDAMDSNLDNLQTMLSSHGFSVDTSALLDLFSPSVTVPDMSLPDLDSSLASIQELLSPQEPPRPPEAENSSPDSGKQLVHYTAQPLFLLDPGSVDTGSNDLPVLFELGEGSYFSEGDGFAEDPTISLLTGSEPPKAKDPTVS
# Sequence of ETV1 (P50549 whole entry): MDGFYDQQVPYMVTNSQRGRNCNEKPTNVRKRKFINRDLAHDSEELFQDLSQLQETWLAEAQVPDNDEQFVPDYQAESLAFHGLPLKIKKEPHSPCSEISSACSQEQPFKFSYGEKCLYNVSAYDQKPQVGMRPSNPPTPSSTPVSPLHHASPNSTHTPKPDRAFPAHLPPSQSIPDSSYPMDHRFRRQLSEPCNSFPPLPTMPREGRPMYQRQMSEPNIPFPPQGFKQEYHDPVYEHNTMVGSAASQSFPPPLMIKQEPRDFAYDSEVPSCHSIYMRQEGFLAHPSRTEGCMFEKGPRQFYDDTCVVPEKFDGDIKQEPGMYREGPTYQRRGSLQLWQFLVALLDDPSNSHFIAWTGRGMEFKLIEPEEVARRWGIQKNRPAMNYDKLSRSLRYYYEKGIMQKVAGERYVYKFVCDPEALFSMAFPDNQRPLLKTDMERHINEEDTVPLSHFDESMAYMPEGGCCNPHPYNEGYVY
sequence,measurement,setting,value
GTATTT,binding signal,FLI1,"1.47 fold enrichment (6-mer frequency, TF over GST control)"
same,binding signal,ELK1,"1.61 fold enrichment (6-mer frequency, TF over GST control)"
same,binding signal,GABPA,"1.48 fold enrichment (6-mer frequency, TF over GST control)"
same,binding signal,ERG,"1.67 fold enrichment (6-mer frequency, TF over GST control)"
same,binding signal,ELF1,"1.53 fold enrichment (6-mer frequency, TF over GST control)"
same,binding signal,EHF,"1.6 fold enrichment (6-mer frequency, TF over GST control)"
same,binding signal,SPI1,"1.55 fold enrichment (6-mer frequency, TF over GST control)"
same,binding signal,SPIB,"1.61 fold enrichment (6-mer frequency, TF over GST control)"
same,binding signal,ELK3,"1.75 fold enrichment (6-mer frequency, TF over GST control)"
same,binding signal,FEV,"1.6 fold enrichment (6-mer frequency, TF over GST control)"
same,binding signal,ETV5,"1.59 fold enrichment (6-mer frequency, TF over GST control)"
same,binding signal,HSF1,"1.5 fold enrichment (6-mer frequency, TF over GST control)"
same,binding signal,SPIC,"1.66 fold enrichment (6-mer frequency, TF over GST control)"
same,binding signal,ELF4,"1.59 fold enrichment (6-mer frequency, TF over GST control)"
same,binding signal,ELK4,"1.52 fold enrichment (6-mer frequency, TF over GST control)"
same,binding signal,ETV2,"1.69 fold enrichment (6-mer frequency, TF over GST control)"
same,binding signal,ELF3,"1.39 fold enrichment (6-mer frequency, TF over GST control)"
same,binding signal,CRX,"1.73 fold enrichment (6-mer frequency, TF over GST control)"
same,binding signal,ETV1,"1.64 fold enrichment (6-mer frequency, TF over GST control)"
